Results taken from PubChem BioAssay (EPA / NIEHS).
Values joined by “and” are separate entries in the source; they are usually repeats but may differ in a detail not shown here. Equal values may be shown once. Active and inactive are the calls of the source. The calls were made as follows: active = hit-call score of the fitted dose curve at least 0.9, where 1 is the maximum; inactive = score below 0.9.

Read-out: Vascular cell adhesion molecule 1 (VCAM1), VCAM1 (gene 7412)
Assay: BSK_hDFCGF_VCAM1: BioMAP Diversity Plus: hDFCGF Assay for Vascular cell adhesion molecule 1 (VCAM1) Biomarker Activity (AID 2283065)
Conditions: primary human foreskin fibroblasts; actives raise or lower the signal
Procedure: BSK_hDFCGF is a cell-based, multiplexed-readout assay that uses foreskin fibroblast, a human skin primary cell, with measurements taken at 24 hours after chemical dosing in a 96-well plate.BSK_hDFCGF_VCAM1 is an assay component measured in the BSK_hDFCGF assay. It measures VCAM-1 antibody related to regulation of gene expression using ELISA technology.Data from the assay component BSK_hDFCGF_VCAM1 was analyzed into 1 assay endpoint. This assay endpoint, BSK_hDFCGF_VCAM1, was analyzed with bidirectional fitting relative to DMSO as the negative control and baseline of activity. Using a type of binding reporter, gain or loss-of-signal activity can be used to understand changes in the signaling as they relate to the gene VCAM1. Furthermore, this assay endpoint can be referred to as a primary readout, because this assay has produced multiple assay endpoints where this one serves a signaling function. To generalize the intended target to other relatable targets, this assay endpoint is annotated to the cell adhesion molecules intended target family, where the subfamily is Immunoglobulin CAM.
The levels of cell surface (or secreted, indicated by the prefix "s") biomarker endpoints were measured by ELISA. Overt cytotoxicity to cells in confluent adherent cultures (all systems other than the BT system) was assessed by measuring total protein levels using sulforhodamine B (SRB) staining in parallel cultures at the time of biomarker measurements, indicated as SRB endpoints. For proliferation assays for adherent cell types, individual cell types are cultured at sub-confluence and relative cell numbers quantified by SRB staining at time points optimized for each system (48 h: 3C and CASM3C systems; 72 h: BT and HDF3CGF systems; 96 h: SAg system). SRB was performed by staining cells with 0.1% SRB after fixation with 10% TCA and reading wells at 560 nm.Viability and proliferation of PBMC (T cells) was quantified by Alamar Blue reduction for the SAg and BT systems. For PBMC viability (referred to as PBMC Cytotoxicity within the assay endpoint names), cells were plated (75,000/well in a 96-well plate) and then chemical samples added for 1 h before addition of activators, SEB and TSST-1 (20 ng/mL final concentration each). Cells were incubated for 90 h. Then, Alamar Blue (20 uL/well) (Invitrogen, Cat DAL1100) was added for 6 h, and the plates were read with a fluorescence microplate reader at 546/580 nm (excitation/emission). For PBMC proliferation, cells were plated and activated as above but incubated for only 16 h prior to addition of Alamar Blue. Plates were read after 6 h.

SMILES	outcome	AC50
CCCCCCCOC(=O)c1ccccc1C(=O)OCCCCCCC	inactive	–
OCC(F)(F)C(F)(F)C(F)(F)F	inactive	–
FC(F)(Br)C(F)(F)C(F)(F)C(F)(F)C(F)(F)C(F)(F)Br	inactive	–
C=C(C)C(=O)OCC(F)(F)C(F)(F)C(F)(F)F	inactive	–
O=C(CC(=O)C(F)(F)C(F)(F)F)C(F)(F)F	inactive	–
OCC(F)(F)C(F)(F)C(F)(F)C(F)F	inactive	–
O=C(O)C(F)(F)C(F)(F)C(F)(F)C(F)(F)C(F)(F)C(F)(F)C(F)(F)C(F)(F)Cl	–	46.8 µM (active) and 30 µM (active)
O=S(=O)(OCC(F)F)C(F)(F)F	inactive	–
O=S(=O)(O)C(F)(F)C(F)(F)C(F)(F)C(F)(F)C(F)(F)C(F)(F)C(F)(F)F	inactive	–
O=C(O)C(F)(F)C(F)(F)C(F)(F)C(F)(F)F	inactive	–
O=C(O)C(F)(OC(F)(F)C(F)(OC(F)(F)C(F)(OC(F)(F)C(F)(F)C(F)(F)F)C(F)(F)F)C(F)(F)F)C(F)(F)F (stereo not given)	inactive	–
CCCCCCC(C)OC(=O)CCCCC(=O)OC(C)CCCCCC (stereo not given)	inactive	–
O=C(O)C(F)(F)C(F)(F)C(F)(F)F	inactive	–
C=CC(F)(F)C(F)(F)C(F)(F)C(F)(F)C(F)(F)C(F)(F)C(F)(F)C(F)(F)F	inactive	–
CCCCC(CC)COP(=O)(O)OCC(CC)CCCC (stereo not given)	–	37.6 µM (active) and 32 µM (active)
C=C(C)C(=O)OCC(F)(F)C(F)(F)C(F)(F)C(F)(F)C(F)(F)C(F)(F)C(F)(F)F	inactive	–
O=C(O)C(F)(F)C(F)(F)C(F)(F)C(F)(F)C(F)(F)C(F)(F)C(F)(F)C(F)(F)C(F)(F)C(F)(F)C(F)(F)C(F)(F)F	–	4.75 µM (active) and 1.14 µM (active)
O=C(O)C(F)(F)C(F)(F)C(F)(F)C(F)(F)C(F)(F)C(F)(F)C(F)(F)C(F)(F)C(F)(F)C(F)F	–	15.3 µM (active) and 5.95 µM (active)
CO[Si](OC)(c1ccccc1)c1ccccc1	inactive	–
FC(F)(F)C(F)(F)CNCC(F)(F)C(F)(F)F	inactive	–

SMILES	outcome	AC50
FC(F)(F)C(F)(F)C(F)(F)CI	inactive	–
CCc1ccc(C(c2ccc(CC)cc2)C(Cl)Cl)cc1	–	14.2 µM (active)
FC1CC(F)(F)C(F)(F)C1(F)F (stereo not given)	inactive	–
O=C(O)C(F)(F)C(F)(F)OC(F)(F)F	inactive	–
FC(F)(F)C(F)(F)C(F)(F)C(F)(F)C(F)(F)C(F)(F)C(F)(F)C(F)(F)CCS	inactive	–
Cc1ccc(S(=O)(=O)OCC(F)(F)C(F)(F)C(F)(F)C(F)(F)C(F)(F)C(F)F)cc1	inactive	–
CCCCCCCCC(F)(F)C(F)(F)C(F)(F)C(F)(F)C(F)(F)C(F)(F)F	inactive	–
O=C(O)C(F)(F)C(F)(F)C(F)F	inactive	–
C=CC/C=C/C/C=C/C/C=C/C	inactive	–
Nc1ccc([N+](=O)[O-])cc1O	inactive	–
CCCCOCCOCCOC(=O)CCCCC(=O)OCCOCCOCCCC	inactive	–
FC(F)(F)C(F)(F)C(F)(F)C(F)(F)C(F)(F)C(F)(F)C(F)(F)C(F)(F)F	inactive	–
O=C(O)C(F)(F)C(F)(F)F	inactive	–
OCC(F)(F)C(F)(F)C(F)(F)C(F)(F)C(F)(F)C(F)F	inactive	–
C#C[C@]1(O)CC[C@H]2[C@@H]3CCc4cc(OC)ccc4[C@H]3CC[C@@]21C	inactive	–
O=P(O)(O)OCCC(F)(F)C(F)(F)C(F)(F)C(F)(F)C(F)(F)C(F)(F)F	inactive	–
O=S(=O)(OCCOC(F)(F)F)C(F)(F)F	inactive	–
OCCCC(F)(F)C(F)(F)C(F)(F)F	inactive	–
C=CC(=O)OCC(F)(F)C(F)(F)C(F)(F)C(F)(F)COC(=O)C=C	–	3.41 µM (active) and 3.27 µM (active)
C=CC(=O)OCC(F)(F)C(F)(F)C(F)(F)C(F)(F)C(F)(F)C(F)(F)C(F)(F)F	inactive	–
